Sm TGR block: S. mansoni TGR enzyme inhibition; Potency, µM (doses to about 114 µM), without a hit: top-dose activity change, negative = inhibition, usual class: inhibitors; purified TGR, DTNB reduction, TNB absorbance 405 nm; hit rate 3% among 360,000; note: potency is the fitted concentration of half-maximal effect; % is set by controls: 0 for no effect and ±100 for the full control effect; nearly all actives have a fitted effect of over 60% in size
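Kinetic colorimetric format: TGR-catalysed, NADPH-driven DTNB reduction monitored via TNB absorbance. Enzyme dispensed at 20 nM; compound exposure 15 min at room temperature before reaction start.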
Shiga inhibitor: blocks Shiga toxin action in Vero cells. hit rate 9.2% among 290,000. inhibition, % at 38.7 µM. Vero cells, Shiga toxin protein synthesis inhibition reporter; in the data active = inhibition mostly above about 28%, no sharp cut-off; inactive = mostly below about 43%; note: 0% is about no effect
Pf growth 48h: P. falciparum growth inhibition at 48 hours (one generation) | P. falciparum luciferase growth in erythrocytes, 48 h | Potency, µM (series often up to 28.7 µM), without a hit: at the highest dose activity change, negative = inhibition, usual class: inhibitors | hit rate 5.9% among 310,000 | AID 504832; note: potency is the fitted concentration of half-maximal effect; % is set by controls: 0 for no effect and ±100 for the full control effect
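Cell-based growth assay: transgenic P. falciparum expressing firefly luciferase, cultured in red cells within RPMI 1640 containing 0.5% w/v Albumax, 24 mM bicarbonate and gentamycin. A drop in luciferase activity indicates inhibition.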
NS1 inh: influenza NS1 inhibition | hit rate 0.4% among 270,000 | Potency, µM (highest dose often 46.1 µM), for the others: at the highest dose activity, positive = more growth; calls by dose curve; note: potency is the fitted concentration of half-maximal effect; actives are rising curves; nearly all actives have a fitted effect of over 50% in size
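Recovery from NS1-induced slow growth read by OD600 in budding yeast switched to galactose assay medium (pH 6.0, -URA) at 1:100 dilution. Compound 23 nl per well; the matching strain lacking NS1 serves as control.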
Pf growth 96h: P. falciparum growth inhibition at 96 hours; P. falciparum luciferase reporter growth, 96 h; Potency, µM (highest dose often 28.7 µM), inactives show at the highest dose activity change, negative = inhibition, hits mostly inhibitors; hit rate 6.9% among 320,000; AID 504834; note: potency is the fitted concentration of half-maximal effect; % is set by controls: 0 for no effect and ±100 for the full control effect
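Luminescence readout: decreased luciferase signal marks inhibited growth of reporter-expressing P. falciparum in infected red cells (2% hematocrit, 0.05% parasitemia final), exposed to compound two generations (96 h, 37 C, 5% CO2).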
Cycloheximide cs: affects cycloheximide protein synthesis inhibition readout, counter-screen. cell reporter, cycloheximide protein synthesis inhibition counterscreen. max response, %. hit rate 12% among 300,000; in the data active = max response mostly above about 13%, no sharp cut-off; inactive = mostly below about 14%; note: read at 38.3 µM for the half of the compounds with a filed dose; 0% is about no effect
* = called active by the depositor; i = inactive; ? = inconclusive; · = no result given; ! = not active in a repeat; [ ] = another dose, or the depositor's remark. A selection: hits, their analogues and other compounds. The true share with any hit is near 21%. Unless noted, calls come from the whole dose curve; as a rule, active = well fitted curve in the direction sought with a large enough effect; inconclusive = small, poorly fitted or top-dose-only effect, or another doubt; inactive = no such curve, though single readings can be large; an effect the other way counts as inactive or inconclusive.

SMILES | Sm TGR block | Shiga inhibitor | Pf growth 48h | NS1 inh | Pf growth 96h | Cycloheximide cs
O=C(/C=C/c1ccc(NC(=O)c2ccccc2-c2ccccc2C(=O)O)cc1)c1ccccc1 | -26.8% | 37.4* | -25.3% | ? | ? | 10.4*
Cc1ccnc(NC(=O)CCCc2c[nH]c3ccccc23)c1 | 53.3% | 46.1* | 57.5% | 5.3% | 51.1% | 23.2*
Cc1ccc(Cc2cnc(NC(=O)C3=NCCN3)s2)cc1 | 17.1% | 40.1 | 21.0% | 4.4% | 59.4% | 4.3
C=C(C)C1CC=C(C)/C(=N/NC(=O)c2cccs2)C1 (stereo not given) | -19.6% | 77.4* | 90.5% | 1.3% | 85.2% | 21.8*
C=CCNC(=O)C1CCN(S(=O)(=O)c2ccc3ccccc3c2)CC1 | -1.6% | -9.0 | ? | -6.5% | 70.4% | 1.2
CCc1ccccc1Nc1nn2c(=O)c3ccc(C(=O)NCCCOC(C)C)cc3nc2s1 | 3.7% | · | 13.1µM* | · | ? | ·
Cc1cc(C)nc(Sc2ccc([N+](=O)[O-])cc2[N+](=O)[O-])n1 | -19.7% | -6.0 | 5.86µM* | 10.1% | -14.1% | -4.5
Cc1ccc(S(=O)(=O)N2CC2(C)CCl)cc1 (stereo not given) | 50.1µM* | -4.3 | -12.9% | 7.8% | ? | -1.2
O=C(NCC(=O)N1CCCCCCC1)c1ccccc1Br | 0.6% | · | 5.8% | · | 15.3% | ·
Cc1c(OCC(F)(F)F)ccnc1CS(=O)c1nc2ccccc2[nH]1 (stereo not given) | -18.4% | 116.0*! | 10.3% | -8.4% | -18.0% | 26.6*
COc1cc(C(=O)N2CCN(Cc3ccc4c(c3)OCO4)CC2)cc(OC)c1OC | 3.4% | -10.1 | ? | 24.3% | ? | -1.0
CNC(=O)c1nc(C)n(-c2cc(Cl)ccc2Cl)n1 | 5.9% | 42.0 | 0.1% | 10.2% | -12.6% | 28.5*
COc1ccc(/C=N/NC(=O)c2ccc(N(C)S(=O)(=O)c3ccccc3)cc2)cc1OC | 1.0% | 10.2 | -3.6% | 10.3% | 24.5% | -0.4
CCc1ccc(C2CC(=O)Nc3cc4c(cc32)OCO4)cc1 (stereo not given) | -4.3% | · | · | · | · | ·
CCN(CC)CCNC(=O)c1ccc(NC(=O)c2ccc(C(=O)c3ccccc3)cc2)cc1 | -2.8% | · | 5.86µM* | · | 10.4µM* | ·
Cc1ccc(S(=O)(=O)N2CCN(C(=O)COC(=O)c3ccc(O)cc3)CC2)c(C)c1 | -12.9% | · | -42.6% | · | ? | ·
CC(=O)N1N=C(c2ccc(C)cc2)OC1c1ccc(C)cc1 (stereo not given) | -11.1% | 23.3 | · | -11.4% | 69.0% | 22.2*
CCc1nc(CN(C)C(=O)C2CCC(=O)N(Cc3cccc(F)c3)C2)no1 (stereo not given) | -19.8% | 16.3 | -17.4% | -11.3% | -11.0% | 1.4
CC(C)(C)NC(=O)CCc1nnc(Cc2c[nH]c3ccccc23)o1 | ? | 20.5 | -23.7% | 1.7% | ? | 12.1*
CCOC(=O)CCc1c(C)c2ccc(OC3CCCCC3=O)cc2oc1=O (stereo not given) | 7.9% | 27.2 | ? | -1.4% | -22.0% | 21.1*
O=C(COC(=O)Cc1ccc(Br)cc1)NCc1ccc2c(c1)OCO2 | 5.6% | · | 71.4% | · | 18.8% | ·
CC(=O)c1c(C)nc(C)nc1NC(=O)Cc1ccccc1 | -12.1% | -8.5 | -5.6% | -7.6% | 22.2% | -2.6
O=C(c1ccc(C(F)(F)F)cc1)C1CCCN(Cc2ccncc2)C1 (stereo not given) | -17.7% | 1.6 | 11.7µM* | -0.8% | 8.8% | 0.6
O=C(COc1ccccc1Cl)NCc1nc(-c2ccccc2)no1 | 7.5% | 11.0 | -7.3% | 1.1% | 37.0% | 18.3
Cc1ccc(-c2csc(NC(=O)C3=COCCO3)n2)cc1 | -11.4% | 51.4* | 131.5% | -8.4% | 175.3% | 42.0*
SMILES | Sm TGR block | Shiga inhibitor | Pf growth 48h | NS1 inh | Pf growth 96h | Cycloheximide cs
CC1CCCCN1C(=S)NC(=O)c1cc(Br)ccc1Cl (stereo not given) | 0.6% | · | ? | · | 13.1µM* | ·
O=C(c1ccc2c(=O)n3c(nc2c1)CCCCC3)N1CCCCC1 | 1.1% | -1.2 | 20.8% | 4.8% | -23.0% | 20.7*
CCOc1ccc(N2C(=O)CC(N3CCN(c4ccccc4F)CC3)C2=O)cc1 (stereo not given) | -29.4% | -3.4 | 11.7% | -7.5% | · | -2.2
CN=C(c1ccc(C)cc1)n1c(=S)nc(-c2ccc(C)cc2)n(C)c1=S | -11.8% | 84.7* | ? | -4.7% | ? | 43.0*
NC(=O)COC(=O)c1ccc(-c2ccccc2)cc1 | -2.5% | 64.0* | -2.5% | · | 29.5% | 17.4*
CC(C)(C)NC(=S)N1CCn2cccc2C1c1cccnc1 (stereo not given) | -24.4% | 12.5 | 4.0% | · | 9.28µM* | -0.1
O=C(c1ccc(Cn2cc(Cl)cn2)o1)N1CCN(Cc2ccc3c(c2)OCO3)CC1 | ? | -29.5 | ? | -7.4% | 13.1µM* | -0.9
COc1cccc(C(=O)Nc2ccc(NC(=O)C3CC3)nc2)c1 | 8.2% | 23.7 | -18.5% | -11.0% | 214.5% | 17.9*
CC(=O)Nc1ccccc1-c1nc2ccccc2n(CC(=O)c2ccc(C)c(C)c2)c1=O | -17.0% | · | · | · | · | ·
Cc1ccc(OCC(=O)N2CCN(Cc3ccc4c(c3)OCO4)CC2)cc1 | -2.6% | -1.1 | 17.8% | · | -1.0% | -0.7
OC(COCc1ccc(Cl)cc1)CN1CCc2ccccc2C1 (stereo not given) | -3.5% | -13.3 | 5.6% | -9.7% | ? | -2.9
Cc1c(/C(O)=C2/C(=O)C(=O)N(CCN(C)C)C2c2ccc(C(C)C)cc2)cnn1-c1ccccc1 (stereo not given) | -5.9% | 4.1 | -7.7% | -0.8% | 12.4% | -0.8
Cn1c(SCC(=O)NCC2CCCO2)ncc(C(=O)Nc2ccc(Cl)cc2)c1=O (stereo not given) | 0.0% | · | 39.8% | · | 47.4% | ·
O=C(NNC(=O)c1cccc2ccccc12)c1ccco1 | 12.2% | -12.8 | 3.9% | 2.5% | 5.5% | 3.4
COc1ccc(-n2c(CCC(=O)O)ccc2-c2ccccc2)cc1 | 39.8µM*! | 17.5 | 17.5% | 4.0% | 34.0% | 8.0
CCc1nn(CC(=O)NCc2cccc(OC)c2)c(=O)c2cc3cc(F)ccc3n12 | -1.5% | · | · | · | · | ·
O=c1c2c(nc3c(-c4ccccc4)c[nH]n13)CCC2 | -20.2% | 8.3 | 51.4% | 13.0% | 87.8% | -2.7
CCCOC(=O)Nc1ccc([As](=O)(O)O)cc1NC(=O)OCCC | 12.6µM* | 2.2 | ? | -5.0% | ? | 5.9
O=C1CCC(=O)N1CN(C(=O)c1ccco1)c1ccc(Cl)c(Cl)c1 | 11.4% | 18.2 | 23.1% | -20.2% | 10.4µM* | -2.3
Cc1ccc(S(=O)(=O)c2nc(-c3ccccc3)oc2NCc2cccnc2)cc1 | ? | -6.1 | ? | -49.4% | ? | 0.5
CCc1ccc(-n2nc(C)c3c(C)cc(=O)n(CC(=O)Nc4cc(C)ccc4C)c32)cc1 | -7.0% | · | · | · | · | ·
O=C(NCc1cccs1)c1ccc2c(=O)n3nc(Nc4ccccc4)sc3nc2c1 | -1.3% | · | · | · | · | ·
O=C1N(Cc2cccnc2)C[C@@H]2C[C@@H](c3cccc(C(F)(F)F)c3)N3CCC[C@@]123 | -20.3% | -7.2 | ? | 7.2% | 10.4µM* | 0.4
COC(=O)[C@H](C)NC(=O)N1CCC(Cc2ccccc2)CC1 | 2.2% | 3.5 | -9.1% | -4.5% | 31.1% | -2.5

Source: PubChem BioAssay (National Center for Advancing Translational Sciences (NCATS))
